Common to all, as to test: log2 fold change, soluble protein after heating vs DMSO (PISA); higher = thermal stabilisation; K562 lysate, 10 uM; active = over 0.2 and 3.5 SD of the protein, either way, in both replicates (recomputed)
Compound in assay [1]: C1=CC=C(C=C1)[C@H](COC2=CC3=C(C=C2)NC(=O)N3)NC(=O)C4=CC=CN(C4=O)CC5=CC(=C(C=C5)F)F
The procedure, abridged:
(§1)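 Following dounce homogenisation of K562 pellets in PBS pH 7.4 with 1 mM MgCl2, crude extract at 1 mg/mL protein was incubated for 30 min with 10 μM compound. Aliquots were then heated for 3 min over 48°C-58°C and pooled, NP-40 was added to 0.5% at 4°C, and soluble protein was recovered as the supernatant at 21,000xg for 90 min. Channel-sum-equalised TMTpro 16plex LC-MS/MS quantified this protein. Each value, from duplicates, is a log-two fold change in thermal stability relative to solvent controls.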

Compound in assay [2]: CC1=C(SC2=C1C(=N[C@H](C3=NN=C(N32)C)CC(=O)N)C4=CC=C(C=C4)Cl)C
The procedure, abridged:
as §1

Compound in assay [3]: CC1=C2C(=CC=C1)N=C(N(C2=O)C3=CC=CC=C3C)CN4C=NC5=C(N=CN=C54)N
An outline of the steps: as §1

Compound in assay [4]: Cc1sc2c(c1C)C(c1ccc(Cl)cc1)=N[C@@H](CC(=O)OC(C)(C)C)c1nnc(C)n1-2
An outline of the steps: as §1

Compound in assay [5]: c1ccc([C@@H]2C[C@H]2NC2CCNCC2)cc1
The procedure, abridged:
as §1

Targets with a hit are over-represented here; the source holds about 8,800 in all. About 0.5% of all pairs of compound and target were hits. A number with no mark means an inactive call.

Sequence of UniProt Q13509 (Q13509 whole entry, looked up): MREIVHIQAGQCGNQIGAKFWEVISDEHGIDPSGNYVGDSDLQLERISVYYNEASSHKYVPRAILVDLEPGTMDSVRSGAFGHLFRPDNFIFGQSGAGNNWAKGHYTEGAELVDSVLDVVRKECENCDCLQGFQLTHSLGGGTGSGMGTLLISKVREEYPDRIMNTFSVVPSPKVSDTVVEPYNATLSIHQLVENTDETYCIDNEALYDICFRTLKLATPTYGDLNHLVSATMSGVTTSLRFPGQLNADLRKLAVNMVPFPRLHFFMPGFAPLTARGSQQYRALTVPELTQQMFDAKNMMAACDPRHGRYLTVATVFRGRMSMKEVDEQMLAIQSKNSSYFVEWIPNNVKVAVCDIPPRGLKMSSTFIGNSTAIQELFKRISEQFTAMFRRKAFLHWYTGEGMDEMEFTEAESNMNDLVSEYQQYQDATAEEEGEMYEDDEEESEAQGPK
Sequence of UniProt Q5U3C3 (Q5U3C3 whole entry, looked up): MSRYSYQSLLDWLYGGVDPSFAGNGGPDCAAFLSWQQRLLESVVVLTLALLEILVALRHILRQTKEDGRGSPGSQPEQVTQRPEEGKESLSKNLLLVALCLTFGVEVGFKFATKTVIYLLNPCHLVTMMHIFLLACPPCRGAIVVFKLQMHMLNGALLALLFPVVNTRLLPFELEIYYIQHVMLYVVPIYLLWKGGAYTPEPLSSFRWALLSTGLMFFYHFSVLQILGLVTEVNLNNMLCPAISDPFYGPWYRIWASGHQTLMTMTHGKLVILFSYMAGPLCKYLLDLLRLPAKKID
Sequence of UniProt Q9BZL1 (Q9BZL1 whole entry, looked up): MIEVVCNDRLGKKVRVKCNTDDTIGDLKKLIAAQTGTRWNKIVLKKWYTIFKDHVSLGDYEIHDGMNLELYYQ
Sequence of UniProt A6NFQ2 (A6NFQ2 whole entry, looked up): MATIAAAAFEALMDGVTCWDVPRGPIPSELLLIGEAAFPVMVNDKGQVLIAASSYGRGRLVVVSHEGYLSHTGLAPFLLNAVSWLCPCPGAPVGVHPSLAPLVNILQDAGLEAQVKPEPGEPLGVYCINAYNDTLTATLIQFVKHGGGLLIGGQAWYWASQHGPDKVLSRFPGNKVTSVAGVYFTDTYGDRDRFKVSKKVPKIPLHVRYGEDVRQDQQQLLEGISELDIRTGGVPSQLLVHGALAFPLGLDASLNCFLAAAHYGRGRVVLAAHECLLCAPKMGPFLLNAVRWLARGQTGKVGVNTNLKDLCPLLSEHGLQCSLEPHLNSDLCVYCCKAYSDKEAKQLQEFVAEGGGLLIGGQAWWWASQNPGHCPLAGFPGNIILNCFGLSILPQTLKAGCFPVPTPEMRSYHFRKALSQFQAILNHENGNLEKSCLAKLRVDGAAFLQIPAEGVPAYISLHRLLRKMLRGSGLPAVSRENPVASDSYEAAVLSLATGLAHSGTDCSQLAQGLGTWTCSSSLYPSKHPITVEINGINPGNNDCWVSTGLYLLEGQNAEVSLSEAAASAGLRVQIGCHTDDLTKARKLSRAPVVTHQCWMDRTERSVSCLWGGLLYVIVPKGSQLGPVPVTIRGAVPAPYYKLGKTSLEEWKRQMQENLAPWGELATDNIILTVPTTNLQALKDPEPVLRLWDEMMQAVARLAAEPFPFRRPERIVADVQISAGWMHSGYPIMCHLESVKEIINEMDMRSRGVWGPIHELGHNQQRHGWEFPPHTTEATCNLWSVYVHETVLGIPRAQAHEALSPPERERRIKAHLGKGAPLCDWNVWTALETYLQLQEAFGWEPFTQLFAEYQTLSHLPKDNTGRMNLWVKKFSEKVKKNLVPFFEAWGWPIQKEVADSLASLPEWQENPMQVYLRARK
Sequence of UniProt Q96K49 (Q96K49 whole entry, looked up): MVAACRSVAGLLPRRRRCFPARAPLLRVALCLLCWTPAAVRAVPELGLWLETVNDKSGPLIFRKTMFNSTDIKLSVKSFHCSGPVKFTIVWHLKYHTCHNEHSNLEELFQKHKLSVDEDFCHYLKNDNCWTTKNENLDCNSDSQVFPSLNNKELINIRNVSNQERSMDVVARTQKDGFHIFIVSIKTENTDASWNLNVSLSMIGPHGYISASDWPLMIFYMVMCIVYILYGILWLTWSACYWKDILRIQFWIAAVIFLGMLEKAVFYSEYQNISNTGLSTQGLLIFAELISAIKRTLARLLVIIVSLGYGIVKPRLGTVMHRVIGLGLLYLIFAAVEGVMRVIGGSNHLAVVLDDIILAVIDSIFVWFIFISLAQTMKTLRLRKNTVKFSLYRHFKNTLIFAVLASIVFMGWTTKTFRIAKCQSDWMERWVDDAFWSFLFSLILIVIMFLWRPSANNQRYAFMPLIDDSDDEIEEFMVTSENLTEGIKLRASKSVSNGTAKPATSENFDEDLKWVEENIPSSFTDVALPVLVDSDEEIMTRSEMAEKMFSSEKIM
Sequence of UniProt Q9NNW7 (Q9NNW7 whole entry, looked up): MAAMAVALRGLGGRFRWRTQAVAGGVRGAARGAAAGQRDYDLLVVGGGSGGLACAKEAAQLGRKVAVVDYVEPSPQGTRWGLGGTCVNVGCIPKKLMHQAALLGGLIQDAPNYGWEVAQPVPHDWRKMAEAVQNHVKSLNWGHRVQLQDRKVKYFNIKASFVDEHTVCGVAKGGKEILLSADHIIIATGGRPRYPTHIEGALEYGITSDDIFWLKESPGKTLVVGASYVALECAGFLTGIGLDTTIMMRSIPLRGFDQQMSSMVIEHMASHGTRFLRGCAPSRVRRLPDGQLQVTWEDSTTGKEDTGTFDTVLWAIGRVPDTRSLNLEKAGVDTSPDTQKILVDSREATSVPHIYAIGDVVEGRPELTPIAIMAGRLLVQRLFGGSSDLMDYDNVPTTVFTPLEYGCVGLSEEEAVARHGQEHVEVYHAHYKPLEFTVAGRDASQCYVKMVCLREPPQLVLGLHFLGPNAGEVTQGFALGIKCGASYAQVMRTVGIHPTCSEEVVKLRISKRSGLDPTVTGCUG
Sequence of UniProt Q01085 (Q01085 whole entry, looked up): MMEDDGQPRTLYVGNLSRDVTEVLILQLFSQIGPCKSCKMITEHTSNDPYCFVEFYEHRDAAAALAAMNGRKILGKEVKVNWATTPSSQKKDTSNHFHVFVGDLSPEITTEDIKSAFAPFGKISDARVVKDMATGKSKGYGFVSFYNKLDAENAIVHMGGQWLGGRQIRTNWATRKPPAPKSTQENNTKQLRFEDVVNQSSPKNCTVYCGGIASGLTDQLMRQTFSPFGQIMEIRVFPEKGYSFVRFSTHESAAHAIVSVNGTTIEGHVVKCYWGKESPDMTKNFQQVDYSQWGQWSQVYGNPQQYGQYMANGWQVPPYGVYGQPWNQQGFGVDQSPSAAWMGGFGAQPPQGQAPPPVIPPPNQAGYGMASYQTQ
Sequence of UniProt Q96BS2 (Q96BS2 whole entry, looked up): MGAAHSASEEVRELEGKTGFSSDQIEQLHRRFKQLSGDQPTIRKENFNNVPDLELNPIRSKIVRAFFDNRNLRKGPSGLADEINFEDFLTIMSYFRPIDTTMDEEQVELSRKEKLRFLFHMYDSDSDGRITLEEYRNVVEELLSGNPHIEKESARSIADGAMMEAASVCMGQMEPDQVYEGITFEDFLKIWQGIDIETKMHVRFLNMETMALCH
Sequence of UniProt Q13595 (Q13595 whole entry, looked up): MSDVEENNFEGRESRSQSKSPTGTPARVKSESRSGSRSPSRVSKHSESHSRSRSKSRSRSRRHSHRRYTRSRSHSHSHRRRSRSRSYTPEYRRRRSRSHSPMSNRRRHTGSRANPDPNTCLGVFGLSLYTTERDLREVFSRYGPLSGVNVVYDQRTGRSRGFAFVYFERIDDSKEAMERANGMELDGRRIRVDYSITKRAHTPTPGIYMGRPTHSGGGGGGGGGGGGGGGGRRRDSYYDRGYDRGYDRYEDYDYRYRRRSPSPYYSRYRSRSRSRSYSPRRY
Sequence of UniProt P17480 (P17480 whole entry, looked up): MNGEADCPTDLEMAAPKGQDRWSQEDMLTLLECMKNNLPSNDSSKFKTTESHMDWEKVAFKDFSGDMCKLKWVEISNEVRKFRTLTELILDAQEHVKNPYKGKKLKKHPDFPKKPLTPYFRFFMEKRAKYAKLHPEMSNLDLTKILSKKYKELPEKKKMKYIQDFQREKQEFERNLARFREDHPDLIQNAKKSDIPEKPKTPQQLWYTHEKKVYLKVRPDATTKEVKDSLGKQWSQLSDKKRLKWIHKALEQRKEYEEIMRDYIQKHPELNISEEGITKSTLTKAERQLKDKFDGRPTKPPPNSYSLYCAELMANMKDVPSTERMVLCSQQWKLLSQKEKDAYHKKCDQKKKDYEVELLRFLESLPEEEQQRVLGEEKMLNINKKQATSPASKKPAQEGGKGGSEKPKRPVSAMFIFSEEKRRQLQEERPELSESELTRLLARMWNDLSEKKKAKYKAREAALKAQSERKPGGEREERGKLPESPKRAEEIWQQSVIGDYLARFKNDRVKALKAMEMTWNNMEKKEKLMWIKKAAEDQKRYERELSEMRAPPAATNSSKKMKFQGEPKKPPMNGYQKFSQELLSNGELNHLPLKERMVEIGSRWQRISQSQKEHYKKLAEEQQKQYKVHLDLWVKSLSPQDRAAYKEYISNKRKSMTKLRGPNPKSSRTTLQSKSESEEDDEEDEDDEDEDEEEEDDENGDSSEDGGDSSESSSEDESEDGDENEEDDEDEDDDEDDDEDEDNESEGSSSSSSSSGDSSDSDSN
Sequence of UniProt P06753 (P06753 whole entry, looked up): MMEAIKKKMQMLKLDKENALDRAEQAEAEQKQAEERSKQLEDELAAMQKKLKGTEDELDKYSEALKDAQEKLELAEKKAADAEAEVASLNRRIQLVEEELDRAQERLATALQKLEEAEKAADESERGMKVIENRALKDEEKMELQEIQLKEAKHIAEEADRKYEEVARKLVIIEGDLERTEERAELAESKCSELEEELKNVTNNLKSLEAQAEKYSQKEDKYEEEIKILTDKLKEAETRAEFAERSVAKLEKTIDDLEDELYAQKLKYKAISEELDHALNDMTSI
Sequence of UniProt Q5BJF2 (Q5BJF2 whole entry, looked up): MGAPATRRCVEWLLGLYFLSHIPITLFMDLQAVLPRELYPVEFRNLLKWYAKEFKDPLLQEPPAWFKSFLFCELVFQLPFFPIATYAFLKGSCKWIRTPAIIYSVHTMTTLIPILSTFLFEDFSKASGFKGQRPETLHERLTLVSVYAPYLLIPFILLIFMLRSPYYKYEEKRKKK

Regarding TUBA1C (UniProt Q9BQE3), the log2 fold change in assay [1] was 0.043; in assay [2] it was 0.03; in assay [3], 0.023; in assay [4], 0.003; in assay [5], -0.006.

Regarding TMEM263 (UniProt Q8WUH6), the log2 fold change in assay [1] is -0.286; in assay [2], -0.048; in assay [3], 0.211; in assay [4] it was -0.138; in assay [5] it was -0.073.

For UBE2L6 (UniProt O14933), the log2 fold change in assay [1] was -0.01; in assay [2] it was 0; in assay [3] it was -0.068; in assay [4], 0.032; in assay [5], 0.008.

For the target TMEM164 (UniProt Q5U3C3), the log2 fold change is -0.13 in assay [1]; -0.155 in assay [2]; 0.111 in assay [3]; -0.217 in assay [4]; -0.543 in assay [5].

TSPAN13 (UniProt O95857): the log2 fold change is 0.076 in assay [1]; 0.025 in assay [2]; -0.048 in assay [3]; 0.187 in assay [4]; -0.131 in assay [5].

In the case of TPM3 isoform 2 (UniProt P06753), the log2 fold change in assay [1] was -0.02; in assay [2], 0.01; in assay [3], -0.025; in assay [4], -0.009; in assay [5], 0.056.

As for TPM1 (UniProt H7BYY1), the log2 fold change in assay [1] was -0.028; in assay [2], 0.017; in assay [3], 0.059; in assay [4], 0.031; in assay [5], 0.023.

With TPST2 (UniProt O60704), the log2 fold change was -0.034 in assay [1]; 0.021 in assay [2]; -0.028 in assay [3]; -0.054 in assay [4]; -0.384 in assay [5].

For TCAF2 (UniProt A6NFQ2), the log2 fold change was 0.159 in assay [1]; 0.091 in assay [2]; 0.027 in assay [3]; 0.007 in assay [4]; 0.042 in assay [5].

As for TIAL1 isoform 2 (UniProt Q01085), the log2 fold change in assay [1] was 0.068; in assay [2], 0.017; in assay [3], -0.02; in assay [4] it was 0.031; in assay [5] it was -0.021.

With TUBB3 (UniProt Q13509), the log2 fold change in assay [1] was 0.014; in assay [2], -0.005; in assay [3], 0.008; in assay [4] it was 0.008; in assay [5] it was 0.01.

For the target TESC (UniProt Q96BS2), the log2 fold change was 0.034 in assay [1]; -0.131 in assay [2]; -0.001 in assay [3]; 0.004 in assay [4]; 0.016 in assay [5].

Regarding TMEM97 (UniProt Q5BJF2), the log2 fold change in assay [1] is 0.048; in assay [2] it was 0.015; in assay [3] it was -0.016; in assay [4] it was -0.081; in assay [5], -0.153.

Regarding TTLL12 (UniProt Q14166), the log2 fold change in assay [1] is -0.004; in assay [2] it was 0.013; in assay [3], 0.011; in assay [4], 0.015; in assay [5], 0.033.

In the case of UBTF (UniProt P17480), the log2 fold change is -0.031 in assay [1]; 0.028 in assay [2]; -0.012 in assay [3]; 0.007 in assay [4]; 0.069 in assay [5].

Turning to TMEM87B (UniProt Q96K49), the log2 fold change in assay [1] is 0.529 (active); in assay [2], 0.02; in assay [3] it was 0.075; in assay [4], 0.001; in assay [5], 0.038.

For the target TRA2A (UniProt Q13595), the log2 fold change in assay [1] is -0.076; in assay [2], 0.065; in assay [3], 0.034; in assay [4] it was -0.054; in assay [5], 0.004.

With TTC12 isoform 2 (UniProt Q9H892), the log2 fold change in assay [1] is -0.123; in assay [2], -0.131; in assay [3], 0.033; in assay [4] it was 0.044; in assay [5], 0.058.

UBR1 (UniProt Q8IWV7): the log2 fold change in assay [1] is -0.032; in assay [2] it was 0.002; in assay [3] it was -0.026; in assay [4], 0.026; in assay [5], 0.

With UBXN2B (UniProt Q14CS0), the log2 fold change in assay [1] was 0.028; in assay [2], -0.03; in assay [3], 0.019; in assay [4] it was 0.042; in assay [5], 0.014.

In the case of TXNRD2 (UniProt Q9NNW7), the log2 fold change in assay [1] is 0.023; in assay [2], -0.015; in assay [3] it was -0.048; in assay [4], -0.042; in assay [5] it was 0.006.

As to TP53RK (UniProt Q96S44), the log2 fold change in assay [1] was 0.013; in assay [2], 0.021; in assay [3], -0.003; in assay [4], 0.073; in assay [5], 0.09.

Take UBL5 (UniProt Q9BZL1): the log2 fold change is 0.063 in assay [1]; 0.008 in assay [2]; -0.06 in assay [3]; 0.005 in assay [4]; -0.167 in assay [5].

Regarding TERF2IP (UniProt Q9NYB0), the log2 fold change in assay [1] was 0.023; in assay [2], -0.006; in assay [3], -0.077; in assay [4], -0.03; in assay [5], 0.116.

The values are drawn from the supplement of paper PMC10849652.
